Measured values: PubChem BioAssay
Values joined by “and” are separate entries in the source; they are usually repeats but may differ in a detail not shown here. Equal entries are not always repeated. Active and inactive are the calls of the source. Cut-off read from the data, not from the text of the source, unless noted: active = inhibition above about 80%; inactive = the rest.

Assays:
[1] = molecular target: NAD(+) hydrolase SARM1 (Homo sapiens) (UniProt Q6SZW1); assay: blocking NAD cleavage by SARM1 SAM-TIR – cell lysate, NAD-Glo luminescence (AID 1508614;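 active = compound whose remaining NAD level is above about 45 nM, limit read from the data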;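 note: higher remaining NAD means stronger inhibition of SARM1 NADase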); details: SAM-TIR HEK293T lysate NADase, at 1 µM, stronger effect = higher value
[2] = molecular target: Mitogen-activated protein kinase 7 (Homo sapiens) (UniProt Q13164); assay: Gal4-ERK5 driven luciferase induction – cell-based, HTS, primary screen (AID 1508626;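 active = luciferase signal above three times the same-plate solvent-only control wells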;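 note: luciferase driven by Gal4-ERK5 fusion binding five Gal4 sites before minimal TATA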); details: HeLa Gal4-ERK5 transactivation, 18 h, at 5 µM, stronger effect = higher value
[3] = growth inhibition, single agent or in combination, cell-based, chromothripsis tumors, cisplatin or BGB combos (AID 1671449); details: LFS_MB_P medulloblastoma cells;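 note: cells exposed for 96 hours; 0% = vehicle DMSO and 100% = killing by high DMSO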
[4] = growth inhibition, single agent and combos, cell-based, chromothripsis tumors, cisplatin or BGB combos (AID 1671450); details: HDN33 neuroblastoma cells, stronger effect = higher value;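 note: cells exposed to compound for four days; 0% = vehicle DMSO and 100% = cell killing by high DMSO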
[5] = growth inhibition, single agents and combos, ICB984, cell-based, cisplatin or BGB combos, synergistic combos for chromothripsis tumors (AID 1671451; call rule not given here;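 note: cells exposed for 96 hours before readout; 0% = vehicle DMSO and 100% = killing by high DMSO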); details: ICB984 medulloblastoma cells, drug combinations, stronger effect = higher value
[6] = growth inhibition, single agents and combos, LFS_MB_1R, cell-based, cisplatin or BGB combos, synergistic combos for chromothripsis tumors (AID 1671452); details: LFS_MB_1R medulloblastoma cells, stronger effect = higher value;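 note: cells exposed for 96 hours before readout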
[7] = growth inhibition, single agents and combos, HTB85, cell-based, BGB or cisplatin IC20 combos, synergistic combos for chromothripsis tumors (AID 1671453); details: HTB85 osteosarcoma cells, drug combinations, stronger effect = higher value;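 note: cells exposed for 96 hours before readout; 0% = vehicle DMSO and 100% = high DMSO killing control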
[8] = growth inhibition, single agents and combos, CRL2098, cell-based, BGB or cisplatin IC20 combos, synergistic combos for chromothripsis tumors (AID 1671454); details: CRL2098 osteosarcoma cells, drug combinations, stronger effect = higher value;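 note: cells exposed for 96 h before readout; 0% = vehicle DMSO and 100% = killing by high DMSO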
[9] = growth inhibition, single agents and combos, HD-MB03, cell-based, BGB or cisplatin IC20 combos, synergistic combos for chromothripsis tumors (AID 1671455; in the data active = inhibition above about 83%;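 note: 0% = vehicle DMSO and 100% = high DMSO as cytotoxic control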); details: HD-MB03 medulloblastoma cells, stronger effect = higher value
[10] = growth inhibition, single agents and combos, UWB1.289, cell-based, BGB or cisplatin combos, synergistic combos for chromothripsis tumors (AID 1671456); details: UWB1.289 ovarian carcinoma cells, stronger effect = higher value;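 note: cells exposed to compound for four days; 0% = vehicle DMSO and 100% = killing by high DMSO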
[11] = growth inhibition, single agents and combos, LFS_MB_2R, cell-based, cisplatin combos, synergistic combos for chromothripsis tumors (AID 1671457); details: LFS_MB_2R medulloblastoma cells, stronger effect = higher value;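 note: cells exposed to compound for four days before readout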
[12] = growth inhibition, MDA-MB-436, cell-based, BGB or cisplatin combos, synergistic combos for chromothripsis tumors (AID 1671458; call rule not given here;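 note: cells exposed for 96 hours; 0% = vehicle DMSO and 100% = killing by high DMSO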); details: MDA-MB-436 breast carcinoma growth inhibition, drug combinations, stronger effect = higher value
[13] = UWB1.289_BRCA1 ovarian cancer growth, cell-based, BGB or cisplatin combinations (AID 1671459); details: UWB1.289 BRCA1 ovarian carcinoma, drug combinations, stronger effect = higher value
[14] = drug combination toxicity in non-malignant astrocytes – cell-based, BGB or cisplatin IC20 combos, cytotoxicity control for chromothriptic childhood tumor combination screen (AID 1671460); details: Human astrocytes, viability inhibition, drug combinations, at 0.5 µM, stronger effect = higher value;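 note: cells exposed to compounds for 96 hours before viability readout; 0% = vehicle and 100% = killing control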
[15] = BT084 cell growth, single and combined drugs, ICGC_MB145, cisplatin and BGB IC40 combos (AID 1671461); details: BT084 medulloblastoma cells, drug combinations, stronger effect = higher value;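 note: cells exposed to drugs for 96 hours; 0% = vehicle DMSO and 100% = high DMSO full killing control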
[16] = RCMB18 cell growth, single agent and combined, cisplatin and BGB IC40 combos (AID 1671462); details: RCMB18 medulloblastoma cells, stronger effect = higher value;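 note: cells exposed to compound for four days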
[17] = CRL1545 cell growth, single agent and combined, cisplatin and BGB IC20 combos (AID 1671464); details: CRL1545 osteosarcoma cells, stronger effect = higher value;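 note: cells exposed to compound for 96 hours before readout; 0% = vehicle DMSO and 100% = high DMSO killing control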
[18] = galactose survival enhancers in mitochondrial complex I cybrids – cell-based, galactose medium, ATP luminescence, primary screen (AID 1645843;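 active = z-score of at least 1.8 in each of two replicates, scored against plate mean and spread of sample wells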;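 note: positive z means more ATP and so rescue of galactose-driven cybrid death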); details: complex I mutant cybrid cells, 72 h, stronger effect = higher value
[19] = measured here: combination with BGB IC40, at 0.05 µM
[20] = measured here: with BGB IC20 combination, at 0.5 µM
[21] = measured here: with cisplatin IC20 combination, at 0.5 µM
[22] = measured here: combination with cisplatin, at 0.5 µM
[23] = measured here: combination with cisplatin, at 5 µM

Chain of NAD(+) hydrolase SARM1 (Homo sapiens) (Q6SZW1 whole entry, looked up, the tested form may be a part): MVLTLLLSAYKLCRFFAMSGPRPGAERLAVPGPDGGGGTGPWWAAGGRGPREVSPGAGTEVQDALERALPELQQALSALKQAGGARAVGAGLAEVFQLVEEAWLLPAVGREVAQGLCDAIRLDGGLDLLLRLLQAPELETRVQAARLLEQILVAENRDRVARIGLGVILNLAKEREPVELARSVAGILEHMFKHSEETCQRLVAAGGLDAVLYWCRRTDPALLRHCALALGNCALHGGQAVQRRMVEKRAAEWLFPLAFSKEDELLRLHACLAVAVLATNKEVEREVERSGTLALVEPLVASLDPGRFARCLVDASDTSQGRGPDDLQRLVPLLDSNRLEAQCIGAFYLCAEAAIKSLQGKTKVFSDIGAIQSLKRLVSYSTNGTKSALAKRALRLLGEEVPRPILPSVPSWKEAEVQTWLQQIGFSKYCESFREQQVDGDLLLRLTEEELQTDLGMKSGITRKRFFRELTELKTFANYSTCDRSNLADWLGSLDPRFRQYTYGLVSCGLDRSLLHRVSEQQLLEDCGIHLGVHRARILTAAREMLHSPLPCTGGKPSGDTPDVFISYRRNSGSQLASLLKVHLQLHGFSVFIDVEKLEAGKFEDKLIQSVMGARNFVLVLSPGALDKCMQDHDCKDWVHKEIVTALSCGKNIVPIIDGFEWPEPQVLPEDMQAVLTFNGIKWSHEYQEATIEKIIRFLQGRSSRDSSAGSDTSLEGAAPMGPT
Chain of Mitogen-activated protein kinase 7 (Homo sapiens) (Q13164 whole entry, looked up, the tested form may be a part): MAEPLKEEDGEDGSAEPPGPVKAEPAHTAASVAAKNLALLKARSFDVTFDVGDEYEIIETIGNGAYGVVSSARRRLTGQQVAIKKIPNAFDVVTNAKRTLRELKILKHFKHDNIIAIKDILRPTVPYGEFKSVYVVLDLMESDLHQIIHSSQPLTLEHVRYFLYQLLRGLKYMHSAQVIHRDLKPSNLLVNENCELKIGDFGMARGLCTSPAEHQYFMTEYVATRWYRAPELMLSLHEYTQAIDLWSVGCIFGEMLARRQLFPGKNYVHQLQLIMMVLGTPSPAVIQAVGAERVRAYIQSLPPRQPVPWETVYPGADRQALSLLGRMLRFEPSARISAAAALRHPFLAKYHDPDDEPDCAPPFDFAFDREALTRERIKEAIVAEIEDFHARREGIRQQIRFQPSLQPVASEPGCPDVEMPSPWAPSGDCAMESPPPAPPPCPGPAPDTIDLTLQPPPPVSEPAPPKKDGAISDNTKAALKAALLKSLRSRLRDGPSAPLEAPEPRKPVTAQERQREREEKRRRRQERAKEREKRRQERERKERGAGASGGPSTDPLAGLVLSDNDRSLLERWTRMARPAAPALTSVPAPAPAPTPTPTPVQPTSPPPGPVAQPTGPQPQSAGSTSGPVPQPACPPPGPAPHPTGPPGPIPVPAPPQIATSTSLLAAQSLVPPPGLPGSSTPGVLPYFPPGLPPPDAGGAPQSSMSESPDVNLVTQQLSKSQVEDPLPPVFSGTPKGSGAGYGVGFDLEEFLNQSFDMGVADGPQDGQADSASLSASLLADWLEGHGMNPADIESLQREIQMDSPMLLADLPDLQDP

O=c1oc2c(O)c(O)cc3c(=O)oc4c(O)c(O)cc1c4c23
remaining NAD [1]: 10 nM (inactive) | luciferase signal [2]: 60 AU (inactive) | inhibition ([3]; at 0.5 µM, stronger effect = higher value): -26.4% (inactive) | inhibition ([3]; measured here: combination with BGB IC20, at 0.005 µM): 13.8% | inhibition ([3]; measured here: combination with BGB IC40, at 0.005 µM): -25.9% | inhibition [3, 19]: -14% | inhibition ([3]; measured here: combination with cisplatin, at 0.5 µM, stronger effect = higher value): -13.4% | inhibition ([3]; measured here: combination with cisplatin, at 5 µM, stronger effect = higher value): -36.9% | inhibition ([4]; BGB combo, at 5 µM): -24.4% | inhibition ([4]; at 0.5 µM): -5.05% (inactive) | inhibition ([4]; cisplatin combo, at 5 µM): 3.04% | inhibition [4, 20]: -1.3% | inhibition [4, 21]: -3.36% | inhibition ([4]; single agent, at 5 µM): -3.55% | inhibition ([5]; BGB IC20 combo, at 0.005 µM): 10.1% | inhibition ([5]; BGB IC40 combo, at 0.005 µM): -45.8% | inhibition ([5]; BGB IC40 combo, at 0.05 µM): -40.1% | inhibition ([5]; at 0.5 µM): -16.9% (inactive) | inhibition ([5]; cisplatin combo, at 0.05 µM): -45.7% | inhibition ([5]; cisplatin combo, at 0.5 µM): -24.8% | inhibition ([5]; cisplatin combo, at 5 µM): -34.2% | inhibition ([5]; measured here: 5 uM single agent, at 5 µM): -15.6% | inhibition ([6]; at 0.5 µM): -12.6% (inactive) | inhibition [6, 19]: -1.97% | inhibition [6, 22]: -11.4% | inhibition [6, 23]: -1.35% | inhibition ([7]; at 0.5 µM): -9.37% (inactive) | inhibition ([7]; measured here: with BGB IC20, at 0.5 µM): -9.05% | inhibition ([7]; measured here: with BGB IC20, at 5 µM): -11.1% | inhibition ([7]; measured here: with cisplatin IC20, at 0.5 µM): -24.3% | inhibition ([7]; measured here: with cisplatin IC20, at 5 µM): -7.84% | inhibition ([7]; single agent, at 5 µM): 28.9% | inhibition ([8]; at 0.5 µM): -20.7% (inactive) | inhibition ([8]; measured here: combination with BGB at IC20, at 0.5 µM): -5.49% | inhibition ([8]; measured here: combination with cisplatin at IC20, at 0.5 µM): -39.6% | inhibition ([9]; at 0.5 µM): 11.2% (inactive) | inhibition ([9]; measured here: combo with BGB at IC20, at 0.5 µM): -0.451% | inhibition ([9]; measured here: combo with cisplatin at IC20, at 0.5 µM): -7.75% | inhibition ([10]; at 0.5 µM): -3.64% (inactive) | inhibition ([10]; measured here: inhibition with BGB combination, at 0.05 µM): -22.8% | inhibition ([10]; measured here: inhibition with cisplatin combination, at 0.05 µM): -16.6% | inhibition ([11]; at 0.5 µM): -23% (inactive) | inhibition [11, 22]: -27.7% | inhibition [11, 23]: -17% | inhibition ([12]; at 0.5 µM): -9.5% (inactive) | inhibition ([12]; measured here: BGB combination, at 0.5 µM): -12.3% | inhibition ([12]; measured here: BGB combination, at 5 µM): -25.4% | inhibition ([12]; measured here: cisplatin combination, at 0.5 µM): -5.2% | inhibition ([12]; measured here: cisplatin combination, at 5 µM): -11.4% | inhibition ([13]; BGB combination, concentration series, at 5 µM): 12.5% | inhibition ([13]; at 0.5 µM): -1.72% (inactive) | inhibition ([13]; cisplatin combination, concentration series, at 5 µM): 19.2% | inhibition [14]: 10.8% (inactive) | inhibition ([14]; measured here: combo with BGB IC20): 0.281% | inhibition ([14]; measured here: combo with cisplatin IC20): 16.2% | inhibition ([15]; at 0.5 µM): -21.3% (inactive) | inhibition ([15]; cisplatin combination, at 0.5 µM): -17.9% | inhibition ([15]; cisplatin combination, at 5 µM): -19.7% | inhibition ([15]; measured here: BGB IC40 combination 0.05 uM, at 0.05 µM): 1.07% | inhibition ([15]; single agent, at 5 µM): -27.1% | inhibition ([16]; at 0.5 µM): -15.5% (inactive) | inhibition ([16]; cisplatin combo, at 5 µM): 10.7% | inhibition ([16]; measured here: BGB IC40 combination, at 0.05 µM): -24.9% | inhibition [16, 22]: 18.1% | inhibition ([16]; single agent, at 5 µM): -30.9% | inhibition ([17]; at 0.5 µM): -12.1% (inactive) | inhibition [17, 20]: 3.22% | inhibition [17, 21]: -19.8% | inhibition ([17]; single agent, at 0.05 µM): -16% | inhibition ([17]; single agent, at 5 µM): 12.2%

Cc1cc(N)c2ccccc2[n+]1CCCCCCCCCC[n+]1c(C)cc(N)c2ccccc21
remaining NAD [1]: 10 nM (inactive) | z-score [18]: -1.04 (inactive)

Cc1cnc(C(=O)O)c[n+]1[O-]
remaining NAD [1]: 10 nM (inactive) | z-score [18]: 0.95 (inactive)

CCOC(=O)OC(C)OC1=C(C(=O)Nc2ccccn2)N(C)S(=O)(=O)c2ccccc21 (stereo unspecified)
remaining NAD [1]: 10 nM (inactive) | z-score [18]: 0.855 (inactive) and 0.87 (inactive)

O=C(c1ccc(F)cc1)C1CCN(CCn2c(=O)[nH]c3ccccc3c2=O)CC1
remaining NAD [1]: 10 nM (inactive) | z-score [18]: 0.47 (inactive) and 0.155 (inactive) and 0.975 (inactive)

CCCCCCCCCCCCCCCCCCOCC(O)CO (stereo unspecified)
luciferase signal [2]: 152 AU (inactive)

Cc1scc2c1N(C(=O)CN1CCN(C)CC1)c1ccccc1NC2=O
remaining NAD [1]: 10 nM (inactive) | z-score [18]: 0.33 (inactive) and 0.02 (inactive) and 0.68 (inactive)
